PubChem BioAssay AID588591 (National Center for Advancing Translational Sciences (NCATS), 2011)
The campaign covered roughly 390,000 compounds. About 4,700 (1.2%) were called active. Not shown: some 4% with an inconclusive outcome. The call rests on the fitted dose curve; in most records, active means well fitted inhibition curve with a large enough effect; inconclusive means small, poorly fitted or top-dose-only effect, or another doubt; inactive means no such curve, though single readings can be large or run the other way. The list comes from a sample in which actives are over-represented; it also holds similar structures and randomly drawn compounds.

Target: DNA polymerase eta (Homo sapiens) (UniProt Q9Y253)
Sequence (Q9Y253 whole entry, looked up): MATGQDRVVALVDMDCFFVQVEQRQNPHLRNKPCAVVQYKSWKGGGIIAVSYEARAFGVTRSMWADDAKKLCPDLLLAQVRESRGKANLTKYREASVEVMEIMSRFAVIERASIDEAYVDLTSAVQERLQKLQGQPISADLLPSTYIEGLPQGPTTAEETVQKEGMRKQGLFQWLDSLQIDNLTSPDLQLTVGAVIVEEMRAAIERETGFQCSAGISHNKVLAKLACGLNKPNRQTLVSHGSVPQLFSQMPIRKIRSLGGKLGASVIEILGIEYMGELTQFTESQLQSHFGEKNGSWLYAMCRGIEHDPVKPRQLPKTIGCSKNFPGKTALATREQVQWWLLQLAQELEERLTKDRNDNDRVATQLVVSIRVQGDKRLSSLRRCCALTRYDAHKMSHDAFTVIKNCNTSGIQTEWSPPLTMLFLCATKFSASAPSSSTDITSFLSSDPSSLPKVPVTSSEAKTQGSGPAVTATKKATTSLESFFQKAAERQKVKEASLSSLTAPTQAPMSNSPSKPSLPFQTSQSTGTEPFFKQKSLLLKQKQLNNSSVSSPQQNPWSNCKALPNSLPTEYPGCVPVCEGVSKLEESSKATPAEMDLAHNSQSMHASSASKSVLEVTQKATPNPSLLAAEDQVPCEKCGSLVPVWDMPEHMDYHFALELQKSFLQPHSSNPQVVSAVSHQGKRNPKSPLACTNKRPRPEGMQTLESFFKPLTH
Assay: qHTS for Inhibitors of Polymerase Eta
Settings: recombinant Pol eta, fluorescent DNA replication assay; series mostly up to 114 µM; activity change, negative = inhibition: at the top concentration
From the text: The Y-family of DNA polymerases, such as Pol eta, are specifically involved in DNA repair. Pol eta copies undamaged DNA with a lower fidelity than other DNA-directed polymerases. However, it accurately replicates UV-damaged DNA; when thymine dimers are present, this polymerase inserts the complementary nucleotides in the newly synthesized DNA, thereby bypassing the lesion and suppressing the mutagenic effect of UV-induced DNA damage. […] Thus, while pol eta's (and most likely iota's) normal function is to protect humans against the deleterious consequences of DNA damage, under certain conditions they can have deleterious effects on human health. As a consequence, we propose to utilize a high throughput replication assay to identify small molecule inhibitors of pol eta. In a collaboration between the National Institute of Child Health & Human Development (NICHD) and NIH Chemical Genomics Center, a high-throughput, fluorescent screen was developed to screen the NIH Molecular Libraries Small Molecule Repository (MLSMR). This screen is used to identify inhibitors of pol eta. NIH Chemical Genomics Center [NCGC] NIH Molecular Libraries Probe Centers Network [MLPCN] MLPCN Grant: MH090825 Assay Submitter (PI): Roger Woodgate, NICHD)
Three microliters of reagents (buffer in column 3 and 4 as negative control and 10 nM Pol eta in columns 1, 2, and 5-48) were dispensed into a 1,536-well black solid-bottomed plate. Compounds (23 nL) were transferred via Kalypsys pin tool equipped with 1536-pin array. The plates were then incubated for 15 min at room temperature, and 1 µL substrate (50 nM final concentration) was added to start the reaction and kinetically read twice at 0 min and 10 min on the Viewlux reader
On the % scale 0 is the no-effect control and ±100 the full control effect; potency means the concentration at half of the fitted maximal effect.

Structure (SMILES)	activity change, negative = inhibition	Potency
Cc1ccc(CNC(=O)CCc2c(C)nc3c(c(C)nn3-c3ccccc3)c2C)cc1	-5.61% (inactive)	–
CC(=O)Nc1cccc(NC(=O)CSc2nccn2Cc2ccc3c(c2)OCO3)c1	-7.09% (inactive)	–
Cn1c(N)c(C(=O)COC(=O)c2ccccc2NCc2ccco2)c(=O)n(C)c1=O	-3.1% (inactive)	–
Oc1ccc(-c2nc3ccc(Cl)cn3c2Nc2ccc3c(c2)OCO3)cc1	3.35% (inactive)	–
Cc1cccc(NC(=O)NC2(C)CCS(=O)(=O)C2)c1 (stereo not drawn)	-8.75% (inactive)	–
Cc1cc(C)cc(NS(=O)(=O)c2ccc(-c3cc(C)no3)s2)c1	5.56% (inactive)	–
O=C(COc1ccc(Cl)cc1)N(Cc1ccco1)Cc1ccco1	-27.7% (inactive)	–
O=C(CCCOc1ccccc1)Nc1cccc(C(=O)O)c1	-9.42% (inactive)	–
CCN(CC)S(=O)(=O)c1ccc(C(=O)N=c2sc3cccc(OC)c3n2C)cc1	-7.47% (inactive)	–
O=C(O)/C(=C/c1c(C(=O)O)[nH]c2cc(Cl)cc(Cl)c12)c1ccccc1	1.06% [at 57.1 µM] (inactive)	–
O=C(Nc1cc(C(F)(F)F)ccc1Cl)c1cc2nc(-c3ccc4c(c3)OCO4)cc(C(F)(F)F)n2n1	-14.8% (inactive)	–
COc1ccc(C)cc1Nc1nc2ccccc2c2nnc(C)n12	-6.98% (inactive)	–
COc1ccc(C2=CC(c3ccccc3Cl)n3nc(-c4ccc(Cl)cc4)nc3N2)cc1 (stereo not drawn)	-22.5% (inactive)	–
COc1ccc(-c2nc3c(c(SCC(=O)Nc4ccc(C(=O)O)cc4)n2)Cc2ccccc2O3)cc1	–	7.94 µM (active)
O=C(CCS(=O)(=O)c1cc(Br)cc2c1N(C(=O)C1CC1)CC2)Nc1ccc(Br)cc1F	4.1% (inactive)	–
Cc1cc(/C=N/Nc2ccc([N+](=O)[O-])cn2)c(C)n1-c1cccc(C(=O)O)c1	–	22.4 µM (active)
CCOc1ccccc1C(=O)Nc1ccc(S(=O)(=O)N2CCCCC2c2cccnc2)cc1 (stereo not drawn)	-5.58% (inactive)	–
COc1ccc(NC(=O)C(=O)NCc2ccco2)cc1	1.33% (inactive)	–
O=C1NN(c2ccccc2)C(=O)/C1=C/c1ccc(-c2cccc(C(=O)O)c2)o1	–	20 µM (active)
Cc1c(C)n2c(SCC(=O)N3CCCC3)nnc2[nH]c1=O	-18.5% (inactive)	–
COc1ccccc1C(=O)OCC(=O)NCCNC(=O)COC(=O)c1ccccc1OC	0.945% (inactive)	–
O=C1CSC(=S)N1/N=C/c1ccc(O)c([N+](=O)[O-])c1	–	6.31 µM (active)
Cc1c2cnn(-c3ccccc3)c(=O)c2c(C)n1C(C)C(=O)Nc1ccc(Br)cc1F (stereo not drawn)	0.659% (inactive)	–
Cc1ccc(OCCSc2nc(-c3cccs3)nc3cc(=O)[nH]n23)cc1Cl	–	79.4 µM (active)
COc1ccc(Cl)cc1NC(=O)CCC(=O)c1ccc(C)cc1	-3.27% (inactive)	–
CC(C)c1ccc(C2C(C(=O)c3ccco3)=C(O)C(=O)N2CC2CCCO2)cc1 (stereo not drawn)	-8.95% (inactive)	–
Cc1cc(C(=O)Nc2cccc(C(F)(F)F)c2)c2c(C)nn(-c3cccc(F)c3)c2n1	-21.6% (inactive)	–
Cc1ccc(-c2nnc(SCC(=O)NCc3ccccc3)nc2-c2ccc(C)cc2)cc1	-9.01% (inactive)	–
